# PubChem BioAssay
# Calls of active or inactive are those of the source. No rule for the calls is given here.
# Experiment: inhibitors of hydroxyurea-induced Chk1 phosphorylation, primary screen, imaging, HeLa, phospho-Chk1 nuclear intensity (AID 1187); also: test concentration not given here
# Conditions: hydroxyurea-induced phospho-Chk1 immunofluorescence imaging, higher = more signal
row,SMILES,z-score
1,COc1cc(OC)c(C(O)C2C=CC3C(=O)N(c4ccccc4)C(=O)C3N2Nc2ccc(C(C)C)cc2)cc1Br (configuration not stated),-0.639 (inactive)
2,CC(C)c1nc2cc(Br)ccc2c(=O)o1,0.0785 (inactive)
3,CN1C(=O)[C@@H]2[C@@H](CC(COc3ccccc3)=C3[C@@H](CCc4ccccc4)OB(O)C[C@@H]32)C1=O,0.768 (inactive)
4,O=C(NCCN1CCOCC1)[C@@H]1c2ccccc2C(=O)N(Cc2ccc(OC(F)(F)F)cc2)[C@H]1c1ccc(CO)cc1,-0.117 (inactive)
5,CN(C)c1ccc(C(O)C2C=CC3C(=O)N(Cc4ccccc4)C(=O)C3N2n2cnnc2)cc1 (configuration not stated),-1.58 (inactive)
6,CC(C)C(O)C1C=CC2C(=O)NC(=O)C2N1Nc1ccccn1 (configuration not stated),-0.67 (inactive)
7,COc1ccc([Si](C)(C)[C@@H]2[C@@H](CC(=O)N3Cc4ccccc4C[C@H]3CO)O[C@]3(C(=O)N(Cc4ccc(N5CCOC5=O)cc4)c4ccccc43)[C@H]2C)cc1,-0.106 (inactive)
8,COCCOC(=O)N1C(=O)[C@@]2(c3cc(C#CCC(C(=O)OC)C(=O)OC)ccc31)[C@H](C(=O)Nc1nc3ccccc3s1)[C@H]1C(=O)O[C@H](c3ccccc3)[C@H](c3ccccc3)N1[C@@H]2c1ccc(O)cc1,0.359 (inactive)
9,COc1cc(CO)cc(I)c1O[C@H]1C=C(C(=O)NCCO)C[C@@H](NC2CCCCCC2)[C@@H]1O,-1.01 (inactive)
10,O=C(NC1CC1)[C@@H]1c2ccccc2C(=O)N(Cc2ccc(OC(F)(F)F)cc2)[C@H]1c1ccc(CO)cc1,-0.577 (inactive)
11,CCOC(=O)C1=CC[C@@H](c2ccc(OC)cc2)N(S(=O)(=O)c2ccc(C)cc2)[C@H]1CC,-0.599 (inactive)
12,CC1CC/C=C\[C@H]2OC34C=CCN(C(C)(C)C)C(=O)[C@H]3N(CCCO)C(=O)[C@@H]4C2C(=O)O1 (some centres not stated),-0.248 (inactive)
13,C=C(C)[C@@H]1CC=C(C(O)C2C=CC3C(=O)N(c4ccccc4)C(=O)C3N2Nc2ccc([N+](=O)[O-])cc2)CC1 (some centres not stated),0.0235 (inactive)
14,C=CCOC(=O)[C@@H]1[C@H]2C(=O)O[C@H](c3ccccc3)[C@H](c3ccccc3)N2[C@H](c2ccc(OCCOC(=O)[C@H]3C[C@H]4C(=O)NCC(=O)N4[C@H]3c3cccc(OCCO)c3)cc2)[C@@]12C(=O)Nc1ccc(I)cc12,-1.2 (inactive)
15,COC(=O)[C@H](Cc1ccccc1)N1CC2=CCCC=C[C@@H]2[C@H]1[C@H](O)Cc1ccccc1,-0.685 (inactive)
16,CC(=O)OCC1C2CC[C@H]3C(OCc4ccc(F)cc4C(F)(F)F)OC[C@]4(C)[C@H]3C2=C(CN4C(=O)OC(C)(C)C)[C@H](C)C1COC(C)=O (some centres not stated),0.833 (inactive)
17,CC(=O)c1ccc(C(O)C2C=CC3C(=O)N(c4ccccc4)C(=O)C3N2Nc2ccc(C(C)C)cc2)cc1 (configuration not stated),-0.371 (inactive)
18,CC(C)NC(=O)[C@@]1(C)c2ccccc2C(=O)N(Cc2ccccc2)[C@H]1c1ccc(CO)cc1,-0.429 (inactive)
19,CCCCC(O)C1C=CC2C(=O)N(c3ccccc3)C(=O)C2N1Nc1ccc([N+](=O)[O-])cc1 (configuration not stated),0.501 (inactive)
20,Cc1ccc(S[C@]2(C(=O)NC3CC3)CC(=O)N(C(C)C)[C@@H]2c2ccc(CO)cc2I)cc1,-0.439 (inactive)
21,COCCOC(=O)N1C(=O)[C@@]2(c3cc(C#CCC(C(=O)OC)C(=O)OC)ccc31)[C@H](C(=O)Nc1nc3ccccc3s1)[C@H]1C(=O)O[C@H](c3ccccc3)[C@H](c3ccccc3)N1[C@@H]2c1ccc(OCCO)cc1,0.611 (inactive)
22,COC(=O)C1=CC(CCCO)=CC(c2cccs2)N(Cc2cc3c(cc2Br)OCO3)C=C1C(=O)OC (configuration not stated),0.454 (inactive)
23,CN1C(=O)C2C(C1=O)C1C=C(c3ccc(CO)cc3)C2C(C2CC2)N1C (configuration not stated),-0.232 (inactive)
24,COCCCNC(=O)[C@@H]1c2ccccc2C(=O)N(Cc2ccc(OC(F)(F)F)cc2)[C@H]1c1ccc(CO)cc1,-0.368 (inactive)
25,COCCCNC(=O)[C@@]1(CCC(=O)OC(C)(C)C)COC(c2ccc(OCCCO)cc2)=N1,0.304 (inactive)
26,O=C(O)[C@H](Cc1ccccc1)n1cc(C2(O)CCCCC2)nn1,-0.535 (inactive)
27,CN(C)CCCC[C@@H]1NC(=O)[C@@H]2C[C@H](C(=O)NCCCCCCNC(=O)CS)[C@H](c3ccc(O)cc3)N2C1=O,-0.405 (inactive)
